# Results published in PubChem BioAssay (NCI).
# About 79,000 compounds went through this panel and 15% of them were active in at least one assay; those are over-represented in the sample as a whole. A number with no mark means an inactive call. The source made the active and inactive calls. No stated cut-off is given here; in the data, active means growth inhibition above about 70%; inactive means the rest.
# Experiments:
# [1] = NCI Yeast Anticancer Drug Screen. Data for the rad50 strain (AID 155);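 further: 0% = growth of vehicle-only cultures of the same strain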; details: S. cerevisiae rad50 strain growth inhibition; at 50.0 µM; active compounds read high
# In short: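 Compounds were tested on a yeast strain with an engineered DNA damage repair alteration; the reported value is growth inhibition normalised to vehicle treatment.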
# [2] = NCI Yeast Anticancer Drug Screen. Data for the mec2-1 strain (AID 157); details: S. cerevisiae mec2-1 strain, at 50.0 µM, active compounds read high
# In short: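 Using mec2-1 yeast: add compound, measure growth, express inhibition versus vehicle-treated cultures.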
# [3] = NCI Yeast Anticancer Drug Screen. Data for the sgs1 mgt1 strain (AID 161);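 further: 0% = growth of cultures given vehicle only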; details: S. cerevisiae sgs1 mgt1 strain, at 50.0 µM, active compounds read high
# In short: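 This yeast growth screen uses a strain with defined DNA-repair lesions; compound-treated growth is compared with vehicle-treated growth.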
# [4] = NCI Yeast Anticancer Drug Screen. Data for the cln2 rad14 strain (AID 165);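 further: 0% = growth equal to vehicle treated cultures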; details: S. cerevisiae cln2 rad14 strain, at 50.0 µM, active compounds read high
# In short: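 Yeast strain cln2 rad14, bearing defects in cell cycle control and DNA repair, serves as the test system; values reflect growth inhibition compared with vehicle.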
# [5] = NCI Yeast Anticancer Drug Screen. Data for the bub3 strain (AID 167); details: S. cerevisiae bub3 mutant strain, at 50.0 µM, active compounds read high
# In short: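 Growth of a checkpoint-deficient yeast mutant is measured after compound exposure. Values represent inhibition relative to vehicle.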
# [6] = NCI Yeast Anticancer Drug Screen. Data for the mlh1 rad18 strain (AID 175); details: S. cerevisiae mlh1 rad18 strain growth inhibition; at 50.0 µM; active compounds read high
# In short: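 Steps: expose repair-defective yeast to compound; measure growth; express inhibition against vehicle-treated controls.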
SMILES,growth inhibition [1],growth inhibition [2],growth inhibition [3],growth inhibition [4],growth inhibition [5],growth inhibition [6]
COc1ccccc1-c1cc(=O)c2cc(C)cnc2[nH]1,5.6%,5.5%,-0.5%,-30.9%,4.65%,13.9%
CCOc1cc(CC[N+](C)(C)C)c2c(ccc3ccc(OC)c(OC)c32)c1OC,18.1%,-10.8%,-5.4%,13.5%,-15.8%,-14.2%
CC(=O)c1c(-c2ccc(Cl)cc2)c(C#N)c(=S)n(C2OC(CO)C(O)C(O)C2O)c1C (stereo not drawn),-2.85%,-6.3%,6.15%,14.8%,-5.15%,12.2%
CC(=O)N(C)CC(c1c(C)[nH]c2ccccc12)c1c(C)[nH]c2ccccc12,15.3%,-12.3%,2.2%,-4%,18%,40.7%
CC(=O)OCCn1c(=O)sc2ccccc21,3.1%,13.8%,3.2%,-8.35%,-10.7%,-1.4%
Cc1ncc(CN2CSC(CCO)C2C)c(N)n1 (stereo not drawn),32.6%,8.4%,27.2%,16.8%,17.4%,43.1%
CC1CCN(C(=O)Nc2ccccc2)CC1,-7.1%,-17.2%,4.9%,-51.3%,-6.05%,-10.7%
O=C(Cc1ccccc1)NN1C(=O)/C(=C\c2cccc([N+](=O)[O-])c2)SC1=Nc1ccccc1,-2.7%,-15.2%,9.95%,17.1%,-14.8%,0.85%
CCOC(=O)c1ccc(NCc2nc3c([nH]2)c(=O)n(C)c(=O)n3C)cc1,-0.95%,-1.45%,-1.35%,-54.1%,-14.2%,1.65%
COc1cc2c(cc1Oc1c(O)c(OC)cc3c1C(C)N(C)CC3)C(C)N(C)CC2 (stereo not drawn),37.5%,-8.1%,2.4%,0.8%,2.5%,14.9%
N#Cc1ccc(NN=NCCCCCl)cc1,8.85%,-8.3%,14.8%,3.05%,-6.7%,2.6%
Cc1ccc(C2=Nc3ccccc3SC(c3cccc([N+](=O)[O-])c3)C2)cc1 (stereo not drawn),11.2%,-12.6%,11.8%,-9.25%,-6.2%,-1.8%
CC(=O)OCC(=O)COC(C)=O,-4.95%,-6.35%,-8.4%,8.5%,-2.2%,-8.55%
S=C(c1ccccc1Cl)N1CCOCC1,18.2%,-22.2%,14.7%,17.1%,20.1%,13.8%
Cc1c2cnccc2c(C)c2c1c1ccccc1n2CCCCCC#N,98.8% (active),99.1% (active),99.2% (active),98.1% (active),98.5% (active),98.8% (active)
Nc1c(N=Nc2ccc(-c3ccc(N=Nc4ccc(O)c(C(=O)O)c4)cc3)cc2)cc(S(=O)(=O)O)c2ccccc12,91.5% (active),96.6% (active),94.9% (active),93.3% (active),91% (active),93.1% (active)
CC(=O)OC(OC(C)=O)c1cccc2ccccc12,3.05%,-9.3%,-5.8%,-15.9%,16.9%,-3.9%
CCC(C)CCC(=O)C(C)C(=O)O (stereo not drawn),5.7%,3.1%,3.45%,-11.3%,4.45%,0.5%
C[CH2][Sn]([CH2]C)([O]C(=O)c1ccc(OC)c(OC)c1OC)[O]C(=O)c1ccc(OC)c(OC)c1OC,41.5%,27.6%,24.6%,28.3%,19.4%,24.8%

SMILES,growth inhibition [1],growth inhibition [2],growth inhibition [3],growth inhibition [4],growth inhibition [5],growth inhibition [6]
CC(C)(NC(=O)c1cc(Cl)c2ccccc2c1O)C(=O)O,4.4%,2.8%,27.7%,22.9%,8.6%,17.7%
Cc1ccccc1OS(=O)(=O)c1ccc(Br)cc1,-4.2%,13.8%,-4.15%,-107%,24.8%,-15.8%
COC1=CC(=O)C=C(OC)C1=O,-2.55%,-12.8%,-28.6%,6.25%,-25.4%,-11.6%
Cc1ccc2c(c1)C(C1=CCCc3ccc(C)cc31)=CCC2,10.2%,-16.5%,9.05%,10.3%,8.2%,13.8%
CCNc1nc(Cl)nc(C(Cl)(Cl)Cl)c1Cl (tested in a mixture with another compound),96.6% (active),95.1% (active),97.8% (active),74.6% (active),71% (active),95.5% (active)
Cc1cccc2nc(-c3ccccn3)n(CCc3ccncc3)c12,98.8% (active),99.2% (active),99.2% (active),98.1% (active),98.8% (active),98.7% (active)
COC(=O)C(CC12CC3CC(CC(C3)C1)C2)NC(=O)C(N)CC(=O)O (stereo not drawn),-42.9%,-30.4%,-23.8%,15.9%,14.7%,-24.4%
COc1ccccc1C(=O)C1OC1c1ccc(Cl)cc1Cl (stereo not drawn),19.1%,-9.7%,-6.9%,-32%,6.85%,5.05%
O=c1/c(=C/c2ccc3c(c2)OCO3)sc2nnc(-c3ccco3)n12,1.85%,-30.1%,17.9%,20.6%,-19.9%,-3.35%
C1=C(c2ccccc2)NC2=N[C@H]3CCCC[C@@H]3N2C1c1ccccc1 (stereo partly drawn),18.9%,10.4%,22.8%,-7.55%,33.8%,91.5% (active)
Clc1c2ncccc2cc2n[nH]nc12,14.9%,21.2%,24%,6.55%,5.8%,17.1%
O=C(O)c1ccc(N2CCOCC2)cc1,-20%,-13.5%,-15.4%,-15.6%,-9.3%,6.6%
Cc1cc(NS(=O)(=O)c2ccc(Nc3c4ccccc4nc4c(C(=O)NCCN(C)C)ccc(Cl)c34)cc2)no1,-9.25%,17.1%,-2.4%,6.1%,-3.25%,63.5%
CCCCN=C(NC#N)NCCCC,-27.6%,7.9%,-31.2%,-0.1%,-25.4%,-13.8%
N=C1N=C(N)c2cc3c(cc21)SCCSCCCSCCS3,6.05%,1.95%,2.6%,9.15%,4.2%,30.4%
COC(=O)CC1CSCC1=O (stereo not drawn),7.5%,22.1%,5.95%,-12.5%,12.6%,11.2%
O=C(Oc1ccc[nH]c1=O)C1CC1,17.9%,7.45%,67.2%,14%,22.2%,38%
CCOC(=O)/C(C#N)=C/N=c1ccccn1C,5.1%,-7.95%,-1.3%,-25.1%,-6.6%,-4.5%
CC1C(C(=O)NCC(c2ccccc2)c2ccccc2)CC2CCCCN21 (stereo not drawn),-15.5%,-4.75%,13.2%,-9.2%,11.2%,25.9%
